From PubChem BioAssay
The source made the active and inactive calls.

Key:
[1] = system: XIP peptide (Xip251-270) binding; assay: XIP fragment 251-270 binding compounds – biochemical, small-molecule microarray, fluorescence 635/667 nm, 0.1 µg/mL protein, primary screen (AID 1182); details: fluorescent protein binding, 635 nm, higher = more signal, called active from +8 up or from −8 down
XIP peptide (Xip251-270) = assay: compounds binding XIP fragment 251-270 – biochemical, small-molecule microarray, fluorescence 635/667 nm, 0.5 µg/mL protein, primary screen (AID 1183); details: fluorescence 635 nm, higher = more signal
[2] = blood-stage malaria parasite viability loss – strain 3D7, DAPI fluorescence, 100 nL, primary screen (AID 1184);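 note: parasites grown inside human red blood cells in medium with human serum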; details: P. falciparum 3D7 growth, 3 d, higher = more signal
[3] = molecular target: Homeobox protein Hox-A13 (Mus musculus) (UniProt Q62424); assay: disruptors of Hoxa13 oligonucleotide interaction – biochemical, fluorescence polarization, labeled oligonucleotide, primary screen (AID 1185); details: Hoxa13:DNA binding, 15 min, higher = more signal, called active from +8 up or from −8 down
Sequence of Homeobox protein Hox-A13 (Mus musculus) (Q62424 whole entry, looked up): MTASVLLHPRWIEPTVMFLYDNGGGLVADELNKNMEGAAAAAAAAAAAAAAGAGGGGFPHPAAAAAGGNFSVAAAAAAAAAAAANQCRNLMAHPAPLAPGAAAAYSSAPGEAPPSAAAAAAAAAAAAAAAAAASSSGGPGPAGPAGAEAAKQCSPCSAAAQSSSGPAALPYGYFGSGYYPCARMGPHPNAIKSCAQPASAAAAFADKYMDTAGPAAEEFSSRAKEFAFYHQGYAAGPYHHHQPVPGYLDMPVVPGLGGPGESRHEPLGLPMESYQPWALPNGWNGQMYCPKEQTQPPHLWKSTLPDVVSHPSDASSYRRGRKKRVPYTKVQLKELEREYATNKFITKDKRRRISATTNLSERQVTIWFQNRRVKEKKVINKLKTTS

SMILES	composite z-score [1]	composite z-score (XIP peptide (Xip251-270))	z-score [2]	z-score [3]
CCOC(=O)NN=C1C[C@@H](O)[C@@H](O)[C@@H]2[C@@H]3C(=O)N(c4ccc(F)cc4F)C(=O)[C@@H]3CC[C@@H]12	0.015 (inactive)	-0.0246	-0.404	-1.23 (inactive)
CC(C)=CCCC(C)=CCON=C1C[C@@H](O)[C@@H](O)[C@@H]2[C@@H]3C(=O)N(c4ccc(F)cc4F)C(=O)[C@@H]3CC[C@H]12	-0.163 (inactive)	0.37	0.0436	-2.5 (inactive)
CCOC(=O)[C@H](Cc1ccccc1)NC(=O)CCC1CC(OC(=O)NCc2cccc3ccccc23)CC2(CCCC(COC(=O)NCc3cccc(C(F)(F)F)c3)O2)O1 (stereo partly drawn)	0.418 (inactive)	0.335	-1.39	-4.31 (inactive)
O=C1C[C@@H](O)[C@@H](O)[C@@H]2[C@@H]3C(=O)N(C[C@@H]4CCCO4)C(=O)[C@@H]3CC[C@H]12	0.195 (inactive)	0.156	0.116	0.195 (inactive)
CC(C)[C@@H](OCc1ccccc1)[C@H](C)C=NOC[C@@H](O)COCc1ccco1	-0.0277 (inactive)	-0.273	1.4	-2.74 (inactive)
CO[C@H]1COC(=O)CC=C[C@@H](C)[C@H](OC)COC(=O)[C@@H]2CCCN2C(=O)CC=C[C@@H]1C	0.832 (inactive)	0.678	0.095	-0.438 (inactive)
CO[C@H]1COC(=O)CCC[C@@H](C)[C@H](OC)COC(=O)[C@@H](C)NC(=O)CC=C[C@@H]1C	-0.157 (inactive)	-0.0673	-1.29	-1.94 (inactive)
